The list is not random: actives were taken first. Their share in the collection is about 7.8%.
Hedgehog inh – Sonic Hedgehog pathway inhibition | Shh-LIGHT2 Gli-luciferase reporter, 30 h | inhibition, % (test concentration not listed) | hit rate 2.1% among 22,000 | AID 2313;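 active means mean inhibition across valid replicates above about 65%, limit read from the data; inconclusive means mean under the limit, yet half or more replicates past it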;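 further: pathway switched on by Shh-conditioned medium diluted 1 in 25 in low serum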
MITF inhib – blocks MITF activity; TRPM1 promoter luciferase, luminescence, 24 h; inhibition, % (no concentration beside the values); hit rate 0.28% among 37,000; in the data active means inhibition above about 85%; inconclusive means no clear call, values can overlap the other calls; inactive means below about 68%;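 further: human melanocyte line stably carrying TRPM1 promoter luciferase reporter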
PD-1 reverse act – reversal of PD-1 mediated T-cell inhibition; primary human CD4 T cells, PD-L1 beads, CellTiter-Glo 96 h; AID 2316; 29,000 tested, under 10 active; activation, % (no concentration beside the values); call rule not given here
NOMO-1 viab – STK33 inhibitor candidate reducing NOMO-1 cell viability; AID 2330; hit rate 7.5% among 37,000; inhibition, % (test concentration not listed); NOMO-1 AML viability, CellTiter-Glo luminescence, 72 h; in the data active means inhibition above about 80%; inconclusive means no clear call, values can overlap the other calls
Of the large screens only hits and unclear results are named; the others gave an inactive call.

CC1(C)OC(=O)C(=Cc2ccoc2)C(=O)O1	none
CC(C)NC(=O)N(C)C[C@H]1Oc2ccc(NC(=O)Nc3ccc(C(F)(F)F)cc3)cc2CC(=O)N([C@@H](C)CO)C[C@H]1C	NOMO-1 viab 114
C[C@H]1CN([C@@H](C)CO)C(=O)c2cc(NS(=O)(=O)c3ccc(F)cc3)ccc2O[C@H]1CN(C)Cc1ccc(Oc2ccccc2)cc1	none (no result: Hedgehog inh)
COc1ccc(NC(=O)Nc2ccc3c(c2)C(=O)N([C@H](C)CO)C[C@H](C)[C@H](CN(C)Cc2ccc(C(F)(F)F)cc2)OCCCC[C@@H](C)O3)cc1	NOMO-1 viab 122
Cc1cc(C)c(C(=O)N2Cc3ccccc3NC2=S)c(C)c1	none
Cc1ccc(S(=O)(=O)Nc2ccc3c(c2)CC(=O)N([C@@H](C)CO)C[C@@H](C)[C@@H](CN(C)Cc2ccc(Cl)c(Cl)c2)O3)cc1	NOMO-1 viab 83
COc1ccc(S(=O)(=O)Nc2ccc3c(c2)CC(=O)N([C@@H](C)CO)C[C@H](C)[C@H](CN(C)Cc2ccc(C(=O)Nc4ccccc4N)cc2)O3)cc1	NOMO-1 viab 140 (no result: Hedgehog inh)
C[C@H](CO)N1C[C@H](C)[C@H](CN(C)Cc2ccc(Cl)c(Cl)c2)Oc2ccc(NC(=O)Nc3cccc4ccccc34)cc2C1=O	none (no result: Hedgehog inh)
O=C(Cn1ccc([N+](=O)[O-])n1)Nc1ccc(F)c(Cl)c1	none (no result: Hedgehog inh)
C[C@@H]1CN([C@@H](C)CO)C(=O)c2cc(N(C)C)ccc2O[C@H]1CN(C)Cc1ccc(Oc2ccccc2)cc1	none
OC(CNCc1ccccc1)Cn1c2ccccc2c2ccccc21 (configuration not stated)	NOMO-1 viab 111 (no result: Hedgehog inh, PD-1 reverse act)
C[C@H](CO)N1C[C@H](C)[C@H](CN(C)Cc2ccc(Cl)c(Cl)c2)Oc2c(NS(=O)(=O)c3ccccc3)cccc2C1=O	Hedgehog inh 82, NOMO-1 viab inconclusive (no result: PD-1 reverse act)
Cc1c(C)c(C)c(S(=O)(=O)N2CCCC2)c(C)c1C	none
C[C@H]1CN([C@@H](C)CO)C(=O)Cc2cc(NC(=O)Nc3ccc(F)cc3)ccc2O[C@H]1CN(C)Cc1ccc(C(F)(F)F)cc1	NOMO-1 viab 126.0
C[C@H](CO)N1C[C@H](C)[C@H](CN(C)Cc2ccc3c(c2)OCO3)Oc2ccc(NC(=O)Nc3cccc4ccccc34)cc2C1=O	NOMO-1 viab 97.8 (no result: Hedgehog inh, PD-1 reverse act)
C[C@H]1CN([C@@H](C)CO)C(=O)c2cccc(NS(=O)(=O)c3ccc(Cl)cc3)c2O[C@H]1CN(C)Cc1ccc(Oc2ccccc2)cc1	NOMO-1 viab inconclusive
C[C@@H]1CN([C@@H](C)CO)C(=O)c2cccc(NS(=O)(=O)c3ccc(Cl)cc3)c2O[C@@H]1CN(C)Cc1ccc(Oc2ccccc2)cc1	NOMO-1 viab 88
O=C(/C=N/O)Nc1cc(C(F)(F)F)cc(C(F)(F)F)c1	Hedgehog inh 69.4, NOMO-1 viab 116.4
Cc1nc(C(N)=NC(=O)c2ccc(OC(F)(F)F)cc2)cs1	none
C[C@@H]1CN([C@H](C)CO)C(=O)c2cc(NC(=O)Nc3cccc4ccccc34)ccc2O[C@@H]1CN(C)Cc1ccc(Cl)c(Cl)c1	NOMO-1 viab 101
O=C(COC(=O)c1ccc(Br)cc1)c1ccc(Br)cc1	none (no result: Hedgehog inh)
Cc1ccc(C(Nc2ccccn2)c2ccc3ccc(C)nc3c2O)cc1 (configuration not stated)	NOMO-1 viab 132.0 (no result: Hedgehog inh)
CS(=O)(=O)N(CC(=O)Nc1cccc(C(F)(F)F)c1)c1cc(Cl)c(Cl)cc1Cl	NOMO-1 viab 140 (no result: Hedgehog inh)
COc1ccc(-n2c(SCC(=O)Nc3ccc(Cl)cc3Cl)nnc2-c2ccncc2)cc1	none (no result: Hedgehog inh)
C[C@@H]1CN([C@@H](C)CO)C(=O)c2cc(N(C)C)ccc2O[C@@H]1CN(C)Cc1ccc(Oc2ccccc2)cc1	NOMO-1 viab 90
C[C@@H]1CN([C@H](C)CO)C(=O)c2cc(NS(=O)(=O)c3ccc(F)cc3)ccc2O[C@@H]1CN(C)Cc1ccc(Oc2ccccc2)cc1	NOMO-1 viab 86 (no result: Hedgehog inh)
CCC1(CC)C(=O)c2cc3ccccc3cc2C1=O	none
Cc1ccc2oc(C(=O)Nc3sc4c(c3C(=O)NCc3ccco3)CCC4)c(C)c2c1	NOMO-1 viab 120 (no result: Hedgehog inh, PD-1 reverse act)
COc1cc2c(cc1NC(=O)CSc1nnc(-c3cnccn3)n1-c1ccccc1)oc1ccccc12	none (no result: Hedgehog inh)
CCOCCCNc1nc2c([nH]1)c(=O)n(C)c(=O)n2C	none (no result: Hedgehog inh)
CCc1ccc(C(=O)Nc2nccs2)cc1	none
O=C(COc1ccc(Cl)cc1Cl)Nc1cccc(-c2nnc(-c3ccccc3)o2)c1	NOMO-1 viab 114 (no result: Hedgehog inh)
CS(=O)(=O)N(CC(=O)Nc1ccc(F)c(F)c1)c1ccc(Cl)c(C(F)(F)F)c1	none (no result: Hedgehog inh)
Cc1ccc(NC(=O)CCCn2cc([N+](=O)[O-])cn2)cc1C	none (no result: Hedgehog inh)
C[C@@H]1CN([C@@H](C)CO)C(=O)Cc2cc(NC(=O)Nc3ccc(C(F)(F)F)cc3)ccc2O[C@@H]1CN(C)C	none (no result: PD-1 reverse act)
C[C@@H]1CN([C@H](C)CO)C(=O)c2cc(NS(=O)(=O)c3cccs3)ccc2O[C@@H]1CN(C)Cc1ccc(Oc2ccccc2)cc1	NOMO-1 viab 106 (no result: PD-1 reverse act)
CN1C(C(=O)Nc2ccccn2)C(=O)c2ccccc2S1(=O)=O (configuration not stated)	none

High-throughput results from PubChem.
